Laboratory results published in PubChem BioAssay AID1159580 (chemical genetic matrix, 2015).
Among all 5,500 compounds or so, about 2,000 (36%) were called active. Roughly 18% stayed inconclusive and do not appear here. Rule as the data show it: active = normalized growth mostly below about 0.91 (no sharp cut-off); inconclusive = no clear call, values can overlap the other calls; inactive = mostly above about 0.92. The list shows a part of the results.

Test: chemical genetic growth profiling, strain panel (AID 1159580);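 also: tested at 20 µM; growth read once vehicle control cultures reached saturation at 30 °C; 1 = growth at the plate median or of vehicle wells; lower values mean less growth of the strain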
Details: S. cerevisiae deletion strains, growth OD

Measured: normalized growth

O=c1c(O)c(-c2ccc(O)c(O)c2)oc2c(O[C@@H]3O[C@H](CO)[C@H](O)[C@@H](O)[C@H]3O)c(O)cc(O)c12
active: locus YLR113W, strain HOG1, active compounds read low 0.834
inactive: locus YAL021C, strain ccr4, active compounds read low 1.01 | locus YAL026C, strain drs2, active compounds read low 1.03 | locus YAL030W, strain snc1, active compounds read low 1.01 | locus YBL061C, strain skt5, active compounds read low 1.01 | locus YBR009C, strain hhf1, active compounds read low 1.02 | locus YBR023C, strain chs3, active compounds read low 1.03 | locus YBR171W, strain sec66, active compounds read low 1.02 | locus YBR231C, strain swc5, active compounds read low 1.01 | locus YBR279W, strain paf1, active compounds read low 1.01 | locus YCL011C, strain gbp2, active compounds read low 1.03 | locus YCL016C, strain dcc1, active compounds read low 1.02 | locus YCL061C, strain MRC1, active compounds read low 1 | locus YCL069W, strain vba3, active compounds read low 1.03 | locus YCR088W, strain abp1, active compounds read low 1 | locus YDL005C, strain med2, active compounds read low 1 | locus YDL040C, strain nat1, active compounds read low 1.01 | locus YDR001C, strain nth1, active compounds read low 1.02 | locus YDR069C, strain doa4, active compounds read low 1.03 | locus YDR137W, strain rgp1, active compounds read low 0.988 | locus YDR159W, strain sac3, active compounds read low 0.997 | locus YDR195W, strain ref2 0.965 | locus YDR297W, strain sur2, active compounds read low 1.03 | locus YDR334W, strain swr1, active compounds read low 1.02 | locus YDR335W, strain msn5, active compounds read low 1.02 | locus YDR392W, strain spt3, active compounds read low 0.978 | locus YEL003W, strain gim4, active compounds read low 1.02 | locus YEL037C, strain rad23, active compounds read low 1.01 | locus YEL061C, strain CIN8 (second series), active compounds read low 1.03 | locus YER015W, strain faa2, active compounds read low 1 | locus YER016W, strain bim1, active compounds read low 1.01 | locus YER111C, strain swi4, active compounds read low 1.01 | locus YER155C, strain BEM2 (second series), active compounds read low 1.04 | locus YFR010W, strain ubp6, active compounds read low 1.01 | locus YGL167C, strain pmr1, active compounds read low 1.02 | locus YGL173C, strain kem1, active compounds read low 1.02 | locus YGL227W, strain vid30, active compounds read low 0.999 | locus YGL240W, strain doc1, active compounds read low 1.01 | locus YGL253W, strain hxk2, active compounds read low 1.02 | locus YHR013C, strain ard1, active compounds read low 1.02 | locus YHR027C, strain rpn1, active compounds read low 0.998 | locus YHR030C, strain SLT2, active compounds read low 0.895 | locus YHR079C, strain IRE1, active compounds read low 0.886 | locus YHR142W, strain chs7, active compounds read low 1.04 | locus YJL092W, strain hpr5, active compounds read low 1.01 | locus YJL095W, strain BCK1 (second series), active compounds read low 1.01 | locus YJL095W, strain BCK1, active compounds read low 0.895 | locus YJL115W, strain asf1, active compounds read low 1 | locus YJL129C, strain trk1, active compounds read low 1 | locus YJL154C, strain vps35, active compounds read low 1.02 | locus YJL164C, strain tpk1, active compounds read low 1.03 | locus YJL166W, strain qcr8, active compounds read low 1.04 | locus YJL187C, strain SWE1, active compounds read low 1.03 | locus YJR066W, strain TOR1, active compounds read low 0.914 | locus YKL160W, strain elf1, active compounds read low 1 | locus YKR026C, strain gcn3, active compounds read low 1.01 | locus YKR091W, strain srl3, active compounds read low 1.02 | locus YLL001W, strain dnm1, active compounds read low 0.989 | locus YLL026W, active compounds read low 1.01 | locus YLL041C, strain sdh2, active compounds read low 1.02 | locus YLR027C, strain aat2, active compounds read low 1.03 | locus YLR221C, strain rsa3, active compounds read low 1 | locus YLR258W, strain gsy2, active compounds read low 1.01 | locus YLR262C, strain YPT6 (second series), active compounds read low 1.06 | locus YLR320W, strain mms22, active compounds read low 1.01 | locus YLR342W, strain FKS1, active compounds read low 1.02 | locus YLR357W, strain rsc2, active compounds read low 0.988 | locus YLR370C, strain arc18, active compounds read low 1.02 | locus YLR384C, strain iki3, active compounds read low 1 | locus YML120C, strain ndi1, active compounds read low 1.01 | locus YMR058W, strain fet3, active compounds read low 1.01 | locus YMR125W, strain sto1, active compounds read low 1 | locus YMR129W, active compounds read low 1.01 | locus YMR205C, strain PFK2, active compounds read low 1.02 | locus YMR231W, strain pep5, active compounds read low 1 | locus YNL071W, strain lat1, active compounds read low 1.03 | locus YNL183C, strain NPR1, active compounds read low 0.913 | locus YNL209W, strain ssb2, active compounds read low 1.02 | locus YNL248C, strain rpa49, active compounds read low 0.988 | locus YNL322C, strain KRE1 (second series), active compounds read low 1 | locus YNR049C, strain mso1, active compounds read low 1.02 | locus YOR001W, strain rrp6, active compounds read low 1.01 | locus YOR070C, strain gyp1, active compounds read low 1.01 | locus YOR080W, strain dia2, active compounds read low 1.01 | locus YOR083W, strain WHI5, active compounds read low 1.03 | locus YOR106W, strain vam3, active compounds read low 1.01 | locus YOR231W, strain MKK1, active compounds read low 0.91 | locus YOR265W, strain rbl2, active compounds read low 1.04 | locus YOR270C, strain vph1, active compounds read low 1.11 | locus YOR290C, strain snf2, active compounds read low 1.03 | locus YPL051W, strain arl3, active compounds read low 1.01 | locus YPL078C, strain atp4, active compounds read low 1.01 | locus YPL106C, strain sse1, active compounds read low 0.971 | locus YPL240C, strain hsp82, active compounds read low 1.02 | locus YPL256C, strain CLN2, active compounds read low 0.868
